Results filed as inconclusive are left out. Calls of active or inactive are those of the source. Unless noted, calls come from the whole dose curve.
Assays:
[1] = G protein-coupled receptor (GPCR) small molecule agonists, calcium flux assay: HEK293 wild type cell line counter screen (AID 1920065)
Method in brief: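 Kinetic fluorescence at Ex/Em 480/540, recorded every second over 3 min, served as the read-out after compound addition. Each compound was tested at 15 concentrations in triplicate on cells pre-loaded with calcium dye for 1 h.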

[2] = p53 small molecule agonists, cell-based qHTS assay with human liver microsomes (AID 1963577);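 note: p53 response element beta-lactamase reporter cells with liver microsomes plus NADPH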
Method in brief: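 HLM-supplemented p53RE-bla reporter assay: 16 h compound exposure at 37 C, microsomes and NADPH each 0.5 mg/mL final, read by fluorescence intensity.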

[3] = p53 small molecule agonists, cell-based qHTS assay with rat liver microsomes (AID 1963578)
Method in brief: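 Quantitative HTS of the Tox21 10K library: p53RE-bla cells, rat liver microsomes plus NADPH at 0.5 mg/mL final each, 16 h at 37 C, beta-lactamase fluorescence detection.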

[4] = p53 small molecule agonists, cell-based qHTS assay with human liver microsomes: qHTS cell viability counter screen (AID 1963579); note: nearly all actives have a fitted effect of over 45% in size
Method in brief: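 Viability of p53RE-bla cells is measured as CellTiter-Glo luminescence following a 16 h, 37 C incubation with compound, liver microsomes from human donors and NADPH.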

[5] = p53 small molecule agonists, cell-based qHTS assay: qHTS cell viability counter screen (AID 1963581); note: nearly all actives have a fitted effect of over 45% in size
Method in brief: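 HCT-116 p53RE-bla cells, 4,000/well, plated 5 h before compound pin transfer; 16 h at 37 C; bla substrate 2 h RT; then CellTiter-Glo, 30 min RT, luminescence.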

[6] = target: 5-hydroxytryptamine receptor 2A (Homo sapiens) (UniProt P28223); test: 5-hydroxytryptamine receptor 2A (HTR2A) small molecule antagonists, cell-based qHTS assay (AID 1963586); note: nearly all actives have a fitted effect of over 45% in size
Method in brief: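 Antagonist-mode intracellular calcium assay: DOI (4 nM) added after 5 min compound pre-incubation at room temperature to dye-loaded HTR2A-CHO cells. Fluorescence followed for 3 min, sampled every second.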

[7] = target: 5-hydroxytryptamine receptor 2A (Homo sapiens) (UniProt P28223); test: 5-hydroxytryptamine receptor 2A (HTR2A) small molecule agonists, cell-based qHTS assay (AID 1963587); note: nearly all actives have a fitted effect of over 30% in size
Method in brief: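 CHO cells stably expressing human HTR2A, plated 18 h, loaded with calcium dye 1 h at 37 C. Agonist mode: compounds added and intracellular calcium fluorescence recorded kinetically for 2 min at 1 sec intervals.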

[8] = target: Muscarinic acetylcholine receptor M1 (Homo sapiens) (UniProt P11229); test: Cholinergic receptor muscarinic 1 (CHRM1) small molecule antagonists, cell-based qHTS assay (AID 1963588); note: nearly all actives have a fitted effect of over 40% in size
Method in brief: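 CHRM1-CHO calcium-flux assay, antagonist mode. Cells were seeded 18 h, dye-loaded 1 h at 37 C and given compound for 5 min at RT, then acetylcholine was added at 50nM. FDSS fluorescence was read 3 min; 15 concentrations, three runs.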

[9] = target: Muscarinic acetylcholine receptor M1 (Homo sapiens) (UniProt P11229); test: Cholinergic receptor muscarinic 1 (CHRM1) small molecule agonists, cell-based qHTS assay (AID 1963589); note: nearly all actives have a fitted effect of over 35% in size
Method in brief: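 Human M1 in stable CHO line; 18 h plating, 1 h dye load 37 C; cpd added (agonist mode); Ca2+ fluorescence kinetic read, 1 s intervals; 15 conc, 3 runs.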

[10] = cAMP Responsive Elements (CRE) small molecule agonists, cell-based qHTS assay (AID 1963590)
Method in brief: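 HEK 293T CRE-bla, 2,000 cells/well, 18 h preincubation 37 C/5% CO2; cpds (DMSO) pinned, 3 h; LiveBLAzer B/G FRET substrate, 2 h RT.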

[11] = cAMP Responsive Elements (CRE) small molecule antagonists, cell-based qHTS assay (AID 1963591; active = well fitted inhibition curve with a large enough effect in the signal ratio in the repeat runs, not every such curve was filed as active; the % refers to the signal ratio)
Method in brief: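 Beta-lactamase reporter read by FRET substrate (LiveBLAzer B/G) after 2 h at room temperature. CRE-bla HEK293T cells had received compound plus 0.25 uM (final) NKH477 for 3 h at 37 °C.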

[12] = target: Beta-2 adrenergic receptor (Homo sapiens) (UniProt P07550); test: Adrenergic beta2 receptor (ADRB2) small molecule antagonists, cell-based qHTS assay (AID 1963592); note: series mostly up to about 92 µM; nearly all actives have a fitted effect of over 50% in size
Method in brief: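 Cells (CHO, stable ADRB2 overexpression) incubated 18-20hr at 37C; compounds added from DMSO; agonist mix (1nM isoproterenol, 100uM IBMX, 25uM Ro-20-1724) added; 0.5hr RT; d2-cAMP and anti-cAMP-cryptate added; 1hr RT; 665/615 nm read.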

[13] = target: Beta-2 adrenergic receptor (Homo sapiens) (UniProt P07550); test: Adrenergic beta2 receptor (ADRB2) small molecule agonists, cell-based qHTS assay (AID 1963593);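 note: CHO cells stably overexpressing human ADRB2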
Method in brief: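 CHO cells stably over-expressing ADRB2 were plated overnight at 37C, then dosed with compounds plus a stimulation mix containing 100uM IBMX and 25uM Ro-20-1724 for 0.5hr at room temperature. cAMP was measured by HTRF competition, 1hr.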

[14] = target: D(2) dopamine receptor (Homo sapiens) (UniProt P14416); test: Dopamine D2 receptor (DRD2) small molecule agonists, cell-based qHTS assay (AID 1963594); note: nearly all actives have a fitted effect of over 35% in size
Method in brief: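 HEK293 cells stably expressing human DRD2, pre-treated with PDE inhibitor Ro20-1724 (0.1 mM final) and compound 10 min at room temperature, then stimulated with NKH477 (200nM […]) for 30 min. cAMP read by HTRF (665/620 nm).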

[15] = target: D(2) dopamine receptor (Homo sapiens) (UniProt P14416); test: Dopamine D2 receptor (DRD2) small molecule antagonists, cell-based qHTS assay (AID 1963595; active = well fitted inhibition curve with a large enough effect in the signal ratio in the repeat runs, with a control signal flat; the % refers to the signal ratio)
Method in brief: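 HTRF cAMP read-out at 665 and 620 nm emission (340 nm excitation). Antagonist mode: compounds were tested against 12 nM quinpirole in DRD2-HEK293 cells, with 200 nM NKH477 raising cAMP and 0.1 mM Ro20-1724 blocking its breakdown.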

[16] = target: Gonadotropin-releasing hormone receptor (Homo sapiens) (UniProt P30968); test: Human gonadotropin-releasing hormone receptor (GnRHR) small molecule agonists, calcium flux assay in GnRHR-HEK293 cells (AID 1920063); note: nearly all actives have a fitted effect of over 35% in size
Method in brief: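 GnRHR-HEK293, 1500 cells/well, 18 h 37 C/5% CO2; Ca dye 1 h 37 C; cpd pinned (DMSO), agonist mode; kinetic FL 480/540, 3 min, 1 s reads; 15 conc, n=3.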

[17] = target: KiSS-1 receptor (Homo sapiens) (UniProt Q969F8); test: Human kisspeptin (KISS1R) small molecule agonists, calcium flux assay in KISS1R-HEK293 cells (AID 1920064; active = well fitted activation curve with a large enough effect in the repeat runs)
Method in brief: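 Stable human KISS1R HEK293 line; 18 h plating, 37 C/5% CO2; calcium dye 1 h 37 C; compound pin transfer; kinetic fluorescence Ex/Em 480/540, 3 min.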

[18] = p53 small molecule agonists, cell-based qHTS assay with rat liver microsomes: qHTS cell viability counter screen (AID 1963580); note: nearly all actives have a fitted effect of over 45% in size
Method in brief: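 Viability is assessed in parallel with the p53 reporter read: HCT-116 p53RE-bla cells receive compounds plus rat microsomes and NADPH (0.5 mg/mL final apiece), incubate 16 h at 37 C, and then CellTiter-Glo luminescence is recorded.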

[19] = p53 small molecule agonists, cell-based qHTS assay (AID 1963582; active = well fitted activation curve with a large enough effect in the signal ratio in the repeat runs, not every such curve was filed as active; the % refers to the signal ratio)
Method in brief: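 Reporter line: p53RE-bla. Pre-incubation 5 h, 37 C, 5% CO2; compound (DMSO, pin tool) 16 h, 37 C; B/G FRET substrate 2 h RT; fluorescence intensity read.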

Measured: Potency

D(2) dopamine receptor (Homo sapiens), sequence (P14416 whole entry, looked up): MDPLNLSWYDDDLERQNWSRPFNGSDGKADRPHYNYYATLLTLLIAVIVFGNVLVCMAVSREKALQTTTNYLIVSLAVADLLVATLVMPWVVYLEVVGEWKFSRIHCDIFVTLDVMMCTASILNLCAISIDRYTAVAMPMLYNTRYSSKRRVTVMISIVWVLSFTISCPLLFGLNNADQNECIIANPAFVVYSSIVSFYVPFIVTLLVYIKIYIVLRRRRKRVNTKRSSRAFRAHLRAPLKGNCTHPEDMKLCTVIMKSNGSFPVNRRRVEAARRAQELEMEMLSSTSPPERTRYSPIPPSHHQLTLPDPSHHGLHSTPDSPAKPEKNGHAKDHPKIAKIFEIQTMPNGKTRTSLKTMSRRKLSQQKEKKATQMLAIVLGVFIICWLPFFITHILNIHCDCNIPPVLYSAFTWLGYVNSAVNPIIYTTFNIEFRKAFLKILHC
Gonadotropin-releasing hormone receptor (Homo sapiens), sequence (P30968 whole entry, looked up): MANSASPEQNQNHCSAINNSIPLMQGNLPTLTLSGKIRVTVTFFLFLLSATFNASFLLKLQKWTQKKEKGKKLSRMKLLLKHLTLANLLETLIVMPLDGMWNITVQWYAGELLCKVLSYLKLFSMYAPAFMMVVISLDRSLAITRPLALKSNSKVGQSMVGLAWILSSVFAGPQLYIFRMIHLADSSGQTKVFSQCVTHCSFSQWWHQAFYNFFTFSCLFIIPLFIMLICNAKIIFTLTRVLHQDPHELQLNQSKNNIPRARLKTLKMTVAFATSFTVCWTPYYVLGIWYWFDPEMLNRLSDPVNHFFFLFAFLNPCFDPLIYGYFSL
5-hydroxytryptamine receptor 2A (Homo sapiens), sequence (P28223 whole entry, looked up): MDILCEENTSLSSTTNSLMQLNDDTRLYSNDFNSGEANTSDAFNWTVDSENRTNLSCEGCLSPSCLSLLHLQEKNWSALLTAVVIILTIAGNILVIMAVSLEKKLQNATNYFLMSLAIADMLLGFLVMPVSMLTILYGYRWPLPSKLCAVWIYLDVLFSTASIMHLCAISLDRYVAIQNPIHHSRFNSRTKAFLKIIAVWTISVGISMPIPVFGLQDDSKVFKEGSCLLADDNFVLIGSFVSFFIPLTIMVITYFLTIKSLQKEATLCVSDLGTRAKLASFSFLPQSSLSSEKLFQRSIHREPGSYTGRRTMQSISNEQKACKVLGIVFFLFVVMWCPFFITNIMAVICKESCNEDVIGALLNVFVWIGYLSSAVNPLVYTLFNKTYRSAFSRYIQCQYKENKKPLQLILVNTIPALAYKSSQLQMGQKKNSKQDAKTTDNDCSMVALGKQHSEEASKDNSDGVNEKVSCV
Muscarinic acetylcholine receptor M1 (Homo sapiens), sequence (P11229 whole entry, looked up): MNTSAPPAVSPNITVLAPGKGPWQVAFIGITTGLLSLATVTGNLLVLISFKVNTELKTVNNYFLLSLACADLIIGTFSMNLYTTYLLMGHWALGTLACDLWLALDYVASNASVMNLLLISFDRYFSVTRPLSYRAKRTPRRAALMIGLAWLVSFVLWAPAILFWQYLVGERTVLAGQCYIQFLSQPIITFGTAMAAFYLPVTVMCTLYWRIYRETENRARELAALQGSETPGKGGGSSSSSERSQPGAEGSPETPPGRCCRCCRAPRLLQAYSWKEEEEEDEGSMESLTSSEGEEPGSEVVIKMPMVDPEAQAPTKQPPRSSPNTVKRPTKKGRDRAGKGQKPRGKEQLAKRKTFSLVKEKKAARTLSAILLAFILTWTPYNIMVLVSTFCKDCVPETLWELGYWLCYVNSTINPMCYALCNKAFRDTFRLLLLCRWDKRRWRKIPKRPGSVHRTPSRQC
Beta-2 adrenergic receptor (Homo sapiens), sequence (P07550 whole entry, looked up): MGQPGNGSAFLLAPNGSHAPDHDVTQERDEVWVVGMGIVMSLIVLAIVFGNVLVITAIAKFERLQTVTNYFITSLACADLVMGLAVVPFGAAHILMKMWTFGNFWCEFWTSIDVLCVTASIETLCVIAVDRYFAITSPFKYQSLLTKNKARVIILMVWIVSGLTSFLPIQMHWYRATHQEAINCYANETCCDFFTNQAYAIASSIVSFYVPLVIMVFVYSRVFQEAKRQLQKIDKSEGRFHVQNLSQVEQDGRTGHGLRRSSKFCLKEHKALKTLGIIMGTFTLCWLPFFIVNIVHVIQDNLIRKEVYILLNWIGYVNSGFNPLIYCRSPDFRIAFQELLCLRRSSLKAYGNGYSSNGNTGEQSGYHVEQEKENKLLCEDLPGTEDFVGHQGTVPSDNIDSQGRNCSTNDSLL
KiSS-1 receptor (Homo sapiens), sequence (Q969F8 whole entry, looked up): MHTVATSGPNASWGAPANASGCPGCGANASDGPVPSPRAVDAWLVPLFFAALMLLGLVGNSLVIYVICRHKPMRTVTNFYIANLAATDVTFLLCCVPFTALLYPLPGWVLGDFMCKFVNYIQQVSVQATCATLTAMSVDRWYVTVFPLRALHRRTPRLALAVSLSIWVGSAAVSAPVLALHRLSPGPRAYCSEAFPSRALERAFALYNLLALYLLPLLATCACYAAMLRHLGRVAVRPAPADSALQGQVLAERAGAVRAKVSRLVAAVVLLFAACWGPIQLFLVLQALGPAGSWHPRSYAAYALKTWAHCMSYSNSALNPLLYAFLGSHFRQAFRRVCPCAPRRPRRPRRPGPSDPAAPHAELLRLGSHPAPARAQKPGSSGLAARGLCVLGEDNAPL

CC(C)(Cl)Cl
not listed: [16] | [17] | [18] | [19]
inactive: all other assays above

CCOC(=O)Nc1cccc(OC(=O)Nc2ccccc2)c1
not listed: [7] | [14]
inactive: all other assays above

O=C(O)C(Cl)(Cl)Cl
not listed: [4] | [6] | [7] | [8] | [9] | [13]
inactive: all other assays above

CCN
not listed: [10] | [13]
inactive: all other assays above

N#Cc1cccnc1
not listed: [2] | [3] | [8] | [10] | [13] | [19]
inactive: all other assays above

Oc1ccccc1-c1ccccc1
not listed: [11]
inactive: all other assays above

CCN(CCO)CCO
not listed: [5] | [7]
inactive: all other assays above
